Assay outcomes from PubChem BioAssay.
S2 tox = reduces viability in counter-screen for ATXN expression inhibitors; S2 cells (HEK-293 line with an ATXN2-luciferase reporter) viability, CellTiter-Fluor protease fluorescence, 24 h; Potency, µM (top dose mostly 56.7 µM), most hits filed as cytotoxic; 0.49% of 400,000 active; AID 651635; further: nearly all actives have a fitted effect of over 40% in size
Nrf2 inh = inhibitors of Nrf2 signaling | A549 ARE-Fluc reporter, luciferase luminescence, 18-24 h | Potency, µM (doses to about 46 µM), without a hit: at the highest dose activity change, negative = inhibition, usual class: inhibitors | 2.1% of 360,000 active | AID 504444; further: on the % scale 0 is the no-effect control and ±100 the full control effect; nearly all actives have a fitted effect of over 60% in size
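Concentration-response testing used A549 ARE_Fluc cells at 5000 cells/well. Following an 18-24 h compound incubation, viability was read by fluorescence (Ex 405/Em 525) and luciferase output by luminescence.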
ATXN2 expr inh = reduces ATXN2 reporter expression in HEK-293 cells | Potency, µM (top dose mostly 57 µM), without a hit: at the top dose activity change, negative = inhibition, usual class: inhibitors | HEK-293 ATXN2-luciferase reporter, luminescence, 24 h | 0.72% of 360,000 active; further: on the % scale 0 is the no-effect control and ±100 the full control effect; nearly all actives have a fitted effect of over 55% in size
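qHTS (up to 57 uM final) was run with 24 h compound exposure of reporter cells at 37 °C. Each well was multiplexed: SteadyGlo luminescence measured ATXN2-luciferase expression after a fluorogenic Gly-Phe-AFC viability readout (25 uM final).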
TGFb inhibitor = TGF-b pathway inhibition; HepG2 CAGA-GFP TGF-b/SMAD3 reporter, GFP fluorescence, 18 h; TGF-beta stimulated, 500 pg/mL final; Potency, µM (titrated, usually from 46.1 µM), inactives show at the top dose activity, negative = inhibition, actives largely listed as inhibitors; 1.2% of 410,000 active; AID 588855; further: on the % scale 0 is the no-effect control and ±100 the full control effect; nearly all actives have a fitted effect of over 65% in size
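Read-out: total well GFP (ex488/em500-530) summed from mean per-cell fluorescence. Cells: HEPG2 CAGA-GFP, 1% FBS DMEM, 18 h at 37 degrees C with 500 pg/mL final TGF-beta. Unstimulated wells served as the full-inhibition control; stimulated DMSO wells = 0%.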
A549 tox = kills or reduces viability of A549 cells in Nrf2 counter-screen; 0.16% of 390,000 active; Potency, µM (highest dose often 46 µM), without a hit: at the highest dose activity change, negative = cytotoxicity, most hits filed as inhibitors; A549 ARE-Fluc cells, CellTiter-Fluor viability, 18-24 h; AID 504648; further: on the % scale 0 is the no-effect control and ±100 the full control effect
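A549 ARE-Fluc cells in 5% FBS OPTI-MEM, 5000 cells/well, rested 2 h then exposed to compounds in concentration-response for 18-24 h at 37 °C. Viability by CellTiter-Fluor fluorescence (Ex 405/Em 525) after 30 min; luciferase luminescence (BugLite, 15 min, RT) read afterwards.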
HepG2 viability = HepG2 cytotoxicity, counter-screen for TGF-b inhibitors; HepG2 CAGA-GFP viability, ATP luminescence, 18 h; 0.76% of 410,000 active; Potency, µM (top dose mostly 46.1 µM), without a hit: at the top dose activity change, negative = cytotoxicity, most hits filed as cytotoxic; AID 588856
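CellTiter-Glo luminescence gave cytotoxicity after 18 hours at 37 degrees C. The cells were HepG2 CAGA-GFP in 1% FBS DMEM, stimulated with 500 pg/mL TGF-beta after compound addition. %Activity was normalised to no-cell wells (complete cell-killing) and DMSO (no toxicity), and curves were fitted and classified.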
Active calls of the source: *; [ ] = dose if it differs, or a comment. Compounds with a hit are over-represented: about 3.8% of the library has one in this group of screens. The call rests on the fitted dose curve; in most records, active means well fitted curve in the direction sought with a large enough effect; inconclusive means small, poorly fitted or top-dose-only effect, or another doubt; inactive means no such curve, though single readings can be large; an effect the other way counts as inactive or inconclusive. Potency means the concentration at half of the fitted maximal effect.

What do the screens show for `COc1ccc(CCNc2nc(-c3ccc(O)cc3)cs2)cc1OC`?
S2 tox: inactive; Nrf2 inh: 6%; ATXN2 expr inh: inconclusive; TGFb inhibitor: inconclusive; A549 tox: 3%; HepG2 viability: -28%

How did Cc1ccc(-n2[nH]c(C)c(C=Nc3ccc(C)cn3)c2=O)cc1 do in these assays?
S2 tox: inactive; Nrf2 inh: -11%; ATXN2 expr inh: 3%; TGFb inhibitor: -19%; A549 tox: -7%; HepG2 viability: 4µM*

What do the screens show for `CCc1ccc(NC(=O)C(=O)NCC(c2cccnc2)N2CCN(Cc3ccccc3)CC2)cc1` (stereo not drawn)?
S2 tox: inactive; Nrf2 inh: -9%; ATXN2 expr inh: 3%; TGFb inhibitor: 3%; A549 tox: 5%; HepG2 viability: 10%

What do the screens show for `Cc1ccc(S(=O)(=O)c2ccc(Cl)cc2)cc1S(=O)(=O)N(C)CC(=O)O`?
S2 tox: inactive; Nrf2 inh: 1%; ATXN2 expr inh: 6%; TGFb inhibitor: 4%; A549 tox: 0%; HepG2 viability: -81%

What do the screens show for `c1ccc(Cn2nnc(CNc3ccccc3)c2-c2c(CNc3ccccc3)nnn2Cc2ccccc2)cc1`?
S2 tox: inactive; Nrf2 inh: -12%; ATXN2 expr inh: inconclusive; TGFb inhibitor: -1%; A549 tox: -7%; HepG2 viability: -19%

How did CCCN1CCN(CC2=C(C(=O)OCC)C(c3ccc(Cl)cc3)NC(=O)N2)CC1 (stereo not drawn) do in these assays?
S2 tox: inactive; Nrf2 inh: 9%; ATXN2 expr inh: -10%; TGFb inhibitor: -22%; A549 tox: -3%; HepG2 viability: -30%

What do the screens show for `S=C(NCC1CCCO1)N1CCN(c2nc(-c3ccc(Cl)cc3)cs2)CC1` (stereo not drawn)?
S2 tox: inconclusive; Nrf2 inh: 16µM*; ATXN2 expr inh: inconclusive; TGFb inhibitor: inconclusive; A549 tox: inconclusive; HepG2 viability: -21%

Results for COc1cc(OC)cc(-c2c(-c3cccs3)c3cc(-c4ccn[nH]4)ccc3n2C)c1 ?
S2 tox: inconclusive; Nrf2 inh: inconclusive; ATXN2 expr inh: inconclusive; TGFb inhibitor: 16µM*; A549 tox: -11%; HepG2 viability: -6%

How did COc1ccc(-n2nnnc2S(=O)(=O)Cc2ccc(C(=O)O)cc2)cc1 do in these assays?
S2 tox: inconclusive; Nrf2 inh: inconclusive; ATXN2 expr inh: inconclusive; TGFb inhibitor: -17%; A549 tox: 0%; HepG2 viability: -6%

Results for COc1ccc(OC)c(Nc2sc(C(=O)c3ccccc3)c(N)c2S(=O)(=O)c2ccccc2)c1 ?
Nrf2 inh: -11%; TGFb inhibitor: -4%; A549 tox: -4%; HepG2 viability: 5%

Results for CC1=C(C(=O)N2CCCCCC2)CC(CC(=O)NCc2cccc3ccccc23)C(=O)N1CCC1=CCCCC1 (stereo not drawn) ?
S2 tox: inconclusive; ATXN2 expr inh: -31%

How did Nc1ccccc1C#CC(=O)c1ccccc1 do in these assays?
S2 tox: inconclusive; Nrf2 inh: 27%; TGFb inhibitor: 3.5µM*; A549 tox: 2%; HepG2 viability: -84%

Results for Cc1ccc(S(=O)(=O)c2nnn3c2nc(NC(C)C)c2sccc23)cc1 ?
Nrf2 inh: -12%; TGFb inhibitor: 10µM*; A549 tox: 8%; HepG2 viability: 16µM*

Results for Cc1ccc(-c2nnc(Nc3ccc(CC(N)=O)cc3)c3ccccc23)cc1 ?
S2 tox: inactive; Nrf2 inh: -6%; ATXN2 expr inh: -3%; TGFb inhibitor: 13µM*; A549 tox: -2%; HepG2 viability: -47%

Results for C=C(C)C(=O)Nc1cccc(C2=NOC3(C2)C[C@@H](C(N)=O)N(C(=O)c2cc([N+](=O)[O-])cc([N+](=O)[O-])c2C)C3)c1 (stereo partly drawn) ?
S2 tox: inactive; Nrf2 inh: 0%; ATXN2 expr inh: 6%; TGFb inhibitor: -6%; A549 tox: -3%; HepG2 viability: 1%

How did Cc1cc(N2CCN(c3ccccc3Cl)CC2)n2cc(-c3ccccc3)nc2n1 do in these assays?
S2 tox: inconclusive; Nrf2 inh: inconclusive; ATXN2 expr inh: inconclusive; TGFb inhibitor: inconclusive; A549 tox: inconclusive; HepG2 viability: -49%

What do the screens show for `CCCNC(=O)c1cnn2c(C(F)F)cc(-c3ccccc3)nc12`?
Nrf2 inh: 23µM*; ATXN2 expr inh: -30%; TGFb inhibitor: inconclusive; A549 tox: inconclusive; HepG2 viability: -29%

How did Cc1ccc(C)c(N2CCN(S(=O)(=O)c3ccc4c(c3)CCCN4C(=O)C3CCC3)CC2)c1 do in these assays?
S2 tox: inactive; ATXN2 expr inh: 7%; TGFb inhibitor: -3%; A549 tox: 11%; HepG2 viability: 1%

Results for CC(=O)NC(c1ccc2ccccc2c1)c1ccc2cccnc2c1O (stereo not drawn) ?
S2 tox: inactive; Nrf2 inh: 15µM*; ATXN2 expr inh: 2.8µM*; TGFb inhibitor: inconclusive; A549 tox: -20%; HepG2 viability: -11%

Results for CCCC(=O)N(c1ccc2oc3c(c2c1)CCCC3)S(=O)(=O)c1ccc(CC)cc1 ?
S2 tox: inactive; Nrf2 inh: inconclusive; ATXN2 expr inh: 1%; TGFb inhibitor: -9%; A549 tox: 1%; HepG2 viability: -12%

What do the screens show for `COc1ccc(C2Nc3ccccc3C(=O)N2Cc2cccc(Cl)c2)cc1COc1ccc(NC(C)=O)cc1` (stereo not drawn)?
Nrf2 inh: 23µM*; A549 tox: -16%

How did O=S(=O)(Nc1ccc(C(O)(C(F)(F)F)C(F)(F)F)cc1)c1ccc(Cl)c2nonc12 do in these assays?
ATXN2 expr inh: 18µM*; TGFb inhibitor: inconclusive; HepG2 viability: 20µM*

Results for O=C(CN1CCN(c2ccc(F)cc2)CC1)c1ccc2c(c1)OCO2 ?
S2 tox: inactive; Nrf2 inh: 11%; ATXN2 expr inh: 5%; TGFb inhibitor: -7%; A549 tox: -1%; HepG2 viability: -4%

Results for Cc1ncc(CO)c(/C=N/Nc2ccc(C(F)(F)F)cn2)c1O ?
S2 tox: inactive; Nrf2 inh: 10µM*; ATXN2 expr inh: 6.3µM*; TGFb inhibitor: 0%; A549 tox: inconclusive; HepG2 viability: -16%

What do the screens show for `Cc1noc(C)c1COc1cccc(C(=O)Nc2ccc(Br)cc2F)c1`?
S2 tox: inactive; Nrf2 inh: 23µM*; ATXN2 expr inh: -6%; TGFb inhibitor: -23%; A549 tox: inconclusive; HepG2 viability: 4%
